According to PubChem BioAssay (NCATS):
Records with an inconclusive call do not appear. Entries that show only a call come without a potency. A number with no mark means an inactive call. The source made the active and inactive calls. Calls come from the whole dose curve; as a rule, active = well fitted curve in the direction sought with a large enough effect; inconclusive = small, poorly fitted or top-dose-only effect, or another doubt; inactive = no such curve, though single readings can be large; an effect the other way counts as inactive or inconclusive.

How the values were obtained:
CRL-7250 = normal cell line; assay: Cytotoxic Profiling of Annotated Libraries Using Quantitative High-Throughput Screening (AID 1296008); conditions: Five cell lines viability, CellTiter-Glo ATP luminescence, 48-72 h; max response: active compounds read low; note: nearly all actives have a fitted effect of over 60% in size; note: potency is the fitted concentration of half-maximal effect
Procedure, shortened: (§1)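 Cytotoxicity was measured as CellTiter-Glo ATP luminescence, read after 10 min at room temperature. Compound treatment of the cells lasted 48 or 72 hr at 37 degrees Celsius in a qHTS format.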

HEK293 = assay: as above; conditions: Five cell lines viability, CellTiter-Glo ATP luminescence, 48-72 h; max response: active compounds read low
Procedure, shortened: as §1

HaCat = assay: as above; conditions: Five cell lines viability, CellTiter-Glo ATP luminescence, 48-72 h; max response: active compounds read low
Procedure, shortened: as §1

KB-3-1 = assay: as above; conditions: Five cell lines viability, CellTiter-Glo ATP luminescence, 48-72 h; max response: active compounds read low
Procedure, shortened: as §1

NIH3T3 [1] = assay: as above; conditions: Five cell lines viability, CellTiter-Glo ATP luminescence, 48-72 h; max response: active compounds read low
Procedure, shortened: as §1

NIH3T3 [2] = assay: qHTS assay to identify novel small-molecules to repurpose for Merkel cell carcinoma treatment (AID 1296009); conditions: MCC and control cell lines, CellTiter-Glo viability, 72 h; at 44.8 µM (top of the series) unless noted; note: nearly all actives have a fitted effect of over 60% in size
Procedure, shortened: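 After compound transfer in DMSO, plates were kept 72 hr at 37 degree celsius. Luminescent ATP signal from CellTiter-Glo served as viability measure, normalized against DMSO and no-cell controls.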

C33A = assay: Primary qHTS to identify gynecologic anti-cancer compounds using libraries of approved drugs and bioactive compounds (AID 1345084); conditions: Gynecologic cancer cell panel viability, ATPlite luminescence, 48 h; series mostly up to 57.5 µM; note: nearly all actives have a fitted effect of over 55% in size
Procedure, shortened: (§2)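 In this quantitative HTS, cell killing is estimated from loss of ATP-dependent luciferase light. Cells see five compound concentrations over a 48 h exposure.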

CAOV3 = assay: as above; conditions: Gynecologic cancer cell panel viability, ATPlite luminescence, 48 h; series mostly up to 57.5 µM
Procedure, shortened: as §2

CASKI = assay: as above; conditions: Gynecologic cancer cell panel viability, ATPlite luminescence, 48 h; series mostly up to 57.5 µM
Procedure, shortened: as §2

Es-2 = assay: as above; conditions: Gynecologic cancer cell panel viability, ATPlite luminescence, 48 h; series mostly up to 57.5 µM
Procedure, shortened: as §2

HeLa = assay: as above; conditions: Gynecologic cancer cell panel viability, ATPlite luminescence, 48 h; series mostly up to 57.5 µM
Procedure, shortened: as §2

Hek293T = assay: as above; conditions: Gynecologic cancer cell panel viability, ATPlite luminescence, 48 h, control line for the selectivity index; series mostly up to 57.5 µM
Procedure, shortened: as §2

JEG-3 = assay: as above; conditions: Gynecologic cancer cell panel viability, ATPlite luminescence, 48 h; series mostly up to 57.5 µM
Procedure, shortened: as §2

Structure (SMILES)	max response (CRL-7250) [%]	max response (HEK293) [%]	max response (HaCat) [%]	max response (KB-3-1) [%]	outcome (NIH3T3 [1])	outcome (NIH3T3 [2])	Potency (C33A)	Potency (CAOV3)	outcome (CASKI)	Potency (Es-2)	Potency (HeLa)	Potency (Hek293T)	Potency (JEG-3)	outcome (KB-3-1)	outcome (CRL-7250)	Potency (HEK293)
COc1cc(C[C@@]2(O)CO[C@@H](c3ccc(O[C@@H]4O[C@H](CO)[C@@H](O)[C@H](O)[C@H]4O)c(OC)c3)[C@H]2CO)ccc1O	-6.96	0.509	-8.64	1.94	inactive	inactive [at 17.4 µM]	inactive	inactive	inactive	inactive	inactive	inactive	inactive	–	–	–
Cc1cc(O[C@@H]2O[C@H](COC(=O)CC(=O)O)[C@@H](O)[C@H](O)[C@H]2O)c(C(C)C)cc1O	0.0068	-1.41	0.109	-13.3	inactive	inactive [at 17.4 µM]	inactive	inactive	inactive	inactive	inactive	inactive	inactive	–	–	–
C=C1CCC2C(C)(C(=O)OC)CCCC2(C)C1CCC1=CCOC1=O (centres undefined)	3.38	2.4	1	–	inactive	inactive	inactive	inactive	inactive	inactive	inactive	inactive	inactive	inactive	–	–
Cc1cc(CNC(=O)c2cc(C(=O)NCc3ccc(F)c(C)c3)ncn2)ccc1F	4.78	1.88	-0.507	–	inactive	inactive	inactive	inactive	inactive	inactive	inactive	inactive	inactive	inactive	–	–
CC(C)(C)NS(=O)(=O)c1ccc(-c2ccc3[nH]nc(N)c3c2)cc1	-6.71	-2.12	-19	8.07	inactive	inactive	inactive	inactive	inactive	inactive	inactive	inactive	inactive	–	–	–
COc1cn(-c2ccc(-n3cccn3)cc2F)nc(-c2ccnn2-c2ccccc2)c1=O	1.34	-9.47	-2.34	7.34	inactive	inactive	inactive	inactive	inactive	inactive	inactive	inactive	inactive	–	–	–
Cn1cc(CCn2cnc(-c3cnn(C)c3)c2-c2ccc(C#N)cc2)cn1	-0.888	0.036	-11.5	–	inactive	inactive	inactive	inactive	inactive	inactive	inactive	inactive	inactive	inactive	–	–
COc1cc(/C=C/C(=O)O[C@@H]2C[C@@](O)(C(=O)O)C[C@@H](O)[C@@H]2O)ccc1O	-0.566	0.393	-12	0.239	inactive	inactive	inactive	inactive	inactive	inactive	inactive	inactive	inactive	–	–	–
C=C1C2CCC3CC2(CC(O)C2(O)C1CC(OC1OC(CO)C(O)C(O)C1O)C2(C)C)CC3(C)O (centres undefined)	-0.056	4.37	-5.66	-0.357	inactive	inactive [at 17.4 µM]	inactive	inactive	inactive	inactive	inactive	inactive	inactive	–	–	–
CC(C)CC(=O)OC[C@@]1(O)C[C@@]23CC[C@H]4[C@@](C)(CCC[C@@]4(C)C(=O)O)[C@@H]2CC[C@@H]1C3	–	1.06	-4.56	4.98	inactive	inactive [at 17.4 µM]	inactive	inactive	inactive	inactive	inactive	inactive	inactive	–	inactive	–
Cc1onc(-c2c(Cl)cccc2Cl)c1CC(=O)NCc1ccc(OCC(F)(F)F)nc1	0.479	-15.1	1.93	–	inactive	inactive	inactive	inactive	inactive	inactive	inactive	inactive	inactive	inactive	–	–
CC1=CC23[C@H](C=C(C(=O)O)[C@@H]2COC(=O)[C@]3(O)CO)[C@@H]1C (some centres undefined)	-1.44	2.57	-3.69	5.88	inactive	inactive	inactive	inactive	inactive	inactive	inactive	inactive	inactive	–	–	–
C/C=C/C=C/C=C/C(=O)O[C@@H]1C=C(CO)[C@](O)(CO)[C@@]2(C)CCCC(C)(C)[C@H]12	-5.67	–	-1.12	–	inactive	inactive	inactive	inactive	inactive	inactive	inactive	inactive	inactive	inactive	–	12.8 µM (active)
